Source: PubChem BioAssay AID2113 (National Center for Advancing Translational Sciences (NCATS), 2009)
“And” between values parts separate entries of the source, which are not always exact repeats. Equal values may be shown once. Records with an inconclusive call do not appear. The source made the active and inactive calls. Calls follow the shape of the dose curve; as a rule, active = well fitted curve in either direction with a large enough effect; inconclusive = small, poorly fitted or top-dose-only effect; inactive = no such curve, though single readings can be large or run the other way.

Target: Lysosomal alpha-glucosidase (Homo sapiens) (UniProt P10253)
Assay: Confirmation of Inhibitors and Activators of Human alpha-Glucosidase From Spleen Homogenate;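 as to Potency: fluorescence of 4-methylumbelliferone released from a fluorogenic glucopyranoside substrate at pH 5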
Conditions: alpha-glucosidase enzyme activity; series mostly up to 60.5 µM
In short: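 Fluorogenic assay using human spleen homogenate (1 ug) as enzyme source with 1 mM 4-methylumbelliferyl-alpha-D-glucopyranoside, pH 5.0 citrate buffer, 40 min at 37 C. 4-MU read (Ex 365/Em 440) after NaOH/glycine stop; AC50 from Hill fits.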
Potency is read from the fitted curve at half-maximal effect.

Potency, active:
CCCN1CNc2c(c(=O)[nH]c(=S)n2CCc2ccc(OC)c(OC)c2)C1 11.2 µM and 15.8 µM, CCCN1CNc2c(c(=O)[nH]c(=S)n2CCc2cccc(OC)c2)C1 15.8 µM, CCCN1CNc2c(c(=O)[nH]c(=S)n2CCc2cc(Cl)ccc2Cl)C1 14.1 µM, O=C1Cc2cc(S(=O)(=O)N3CCN(c4cccc(C(F)(F)F)c4)CC3)ccc2N1 18.8 µM [inhibitor]

Potency, inactive:
O=C(O)Cc1sc(-c2cc3ccccc3oc2=O)nc1-c1ccc(-c2ccccc2)cc1, COc1cc(CN2CCC(CO)(Cc3cccc(C(F)(F)F)c3)CC2)ccc1F, CC/C(=C(\c1ccccc1)c1ccc(OCCN(C)C)cc1)c1ccccc1, CC(=O)c1ccc(N2CCN(C(=O)c3ccc4c(c3)CCC(=O)N4)CC2)cc1, Cc1cccc(-n2c(N)cc(=O)[nH]c2=S)c1, CN(C)N=C1c2cc(S(=O)(=O)N3CCOCC3)ccc2-c2ccc(S(=O)(=O)N3CCOCC3)cc21, N#C/C(=C\c1cc(O)c(O)c(O)c1)C(N)=O, COc1ccc(/C=C/c2nnc(NC(=O)CSc3ccc(C)cc3)s2)cc1, NC(=O)NN=C1c2cc(S(=O)(=O)N3CCOCC3)ccc2-c2ccc(S(=O)(=O)N3CCOCC3)cc21, COc1ccc(CCn2c(=S)[nH]c(=O)c3c(C)cc(C)nc32)cc1OC, CC(=O)c1cccc(S(=O)(=O)N2CCOCC2)c1, CCc1sc(-c2cc3ccc(O)cc3oc2=O)nc1-c1ccc(C)cc1, O=S(=O)(c1ccc(F)cc1)N1CCOCC1, CC(N=C(NC#N)Nc1ccncc1)C(C)(C)C (stereo not given), O=S(=O)(c1ccc(-c2ccccc2)cc1)N1CCOCC1, COC(=O)c1c(NC(=O)Cn2nc(C(F)F)cc2C(F)F)sc(C)c1C, O=c1[nH]cc(CCc2ccccc2)c2ncncc12, N#Cc1c(-c2ccccc2)nc(SCc2nc(N)nc(N3CCCCC3)n2)[nH]c1=O, COc1ccc(CCN2CNc3c(c(=O)n(C)c(=O)n3C)C2)cc1OC, CCN(CC)c1ccc(/C=N/NC(=O)C(O)c2ccccc2)cc1 (stereo not given), O=S(=O)(c1ccccc1Br)N1CCOCC1, O=c1oc2ccc(Cl)cc2cc1-c1nc2c(s1)CCCC2, Cc1ccc(N/N=C2\CCS(=O)(=O)c3sccc32)cc1, O=S(=O)(c1ccccc1F)N1CCOCC1, CCC(C)N1CNc2c(c(=O)[nH]c(=S)n2-c2cccc(C)c2)C1 (stereo not given), COc1ccc2nc3c(cc2c1)Cn1c-3nc2ccccc2c1=O, O=C(O)Cc1sc(-c2cc3ccccc3oc2=O)nc1-c1ccc(Br)cc1, COC(=O)c1ccc(CSc2cc(C)c3cccc(C)c3n2)o1, CCCCCCc1cc2cc(C(=O)NC)c(=N)oc2cc1O, CN(CCO)S(=O)(=O)c1ccc2c(c1)C(=NNC(N)=O)c1cc(S(=O)(=O)N(C)CCO)ccc1-2, O=c1[nH]cc(C#Cc2ccccc2)c2ncncc12
